Bioassay records as filed in PubChem.
The list is not random: actives were taken first. Their share in the collection is about 4.1%.
MEKK2mut PB1 HTS = MEK5 binding signal on mutant MEKK2 PB1, primary screen, biochemical, multiplex bead flow cytometry, Alexa488-MEK5; Alexa488-MEK5 binding to MEKK2 mutant; percent response, % at 10 µM; hit rate 0.35% among 290,000; AID 1530, 2009; in the data active = percent response above about 24%, passing the limit was not always enough
CHT inh = inhibitors of human choline transporter CHT; AID 488975, 2010; hit rate 0.86% among 310,000; B-score at 10 µM; High affinity choline transporter 1 (Homo sapiens), Q9GZV3; CHT-expressing cells, membrane potential dye, choline response; stronger effect = lower value;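 active = B-score over 3 SD under the library average, and starting fluorescence ratio not unusually high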;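 note: choline stimulus applied at its EC90 after an EC20 pre-addition; B-score computed on integrated fluorescence ratio after choline addition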
Target sequence (Q9GZV3 whole entry, looked up): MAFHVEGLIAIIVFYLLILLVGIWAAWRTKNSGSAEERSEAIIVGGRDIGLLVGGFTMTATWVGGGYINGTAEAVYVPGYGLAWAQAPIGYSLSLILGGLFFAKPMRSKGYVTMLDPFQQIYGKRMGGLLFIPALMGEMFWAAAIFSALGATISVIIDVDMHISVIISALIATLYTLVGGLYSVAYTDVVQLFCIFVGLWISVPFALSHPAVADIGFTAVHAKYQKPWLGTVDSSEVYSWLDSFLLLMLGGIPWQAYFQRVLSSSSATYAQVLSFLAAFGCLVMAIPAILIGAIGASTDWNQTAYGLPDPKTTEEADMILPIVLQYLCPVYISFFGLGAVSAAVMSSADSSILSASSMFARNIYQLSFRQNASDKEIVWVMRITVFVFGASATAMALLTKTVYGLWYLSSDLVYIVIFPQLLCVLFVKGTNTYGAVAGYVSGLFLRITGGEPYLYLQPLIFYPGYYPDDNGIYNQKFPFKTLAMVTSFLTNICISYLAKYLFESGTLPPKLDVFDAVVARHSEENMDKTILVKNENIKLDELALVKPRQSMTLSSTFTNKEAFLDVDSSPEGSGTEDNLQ
MEKK3 PB1 HTS = modulators of MEKK3-MEK5 PB1 binding, primary screen, biochemical, wildtype MEKK3, multiplex bead flow cytometry, Alexa488-MEK5; hit rate 1.4% among 290,000; bead-based flow cytometry, Alexa488-MEK5 binding to MEKK3; actives lie on both sides; 0 = blocked by unlabeled MEK5, 100 = vehicle; Mitogen-activated protein kinase kinase kinase 3 (Homo sapiens), Q99759; AID 1529, 2009; binding response (% of control), % at 10 µM;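 active = binding response more than 3 SD above or below the average of its plate-row segment, actives on both sides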;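 note: Alexa488 bead fluorescence after subtracting the streptavidin-only scavenger bead signal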
MEKK2wt PB1 HTS = modulators of MEK5 binding to wildtype MEKK2, primary screen, biochemical, multiplex bead flow cytometry, Alexa488-MEK5 | Mitogen-activated protein kinase kinase kinase 2 (Homo sapiens), Q9Y2U5 | Alexa488-MEK5 binding to MEKK2 WT; actives lie on both sides | binding response (% of control), % at 10 µM | hit rate 1.1% among 290,000; in the data active = binding response below about 67% or above about 130%
CHT PAM = CHT positive allosteric modulators, primary screen, cell-based, membrane potential dye, choline EC20; High affinity choline transporter 1 (Homo sapiens), Q9GZV3; CHT-expressing cells; stronger effect = higher value; LV-AA mutant CHT in HEK293 cells; AID 488977, 2010; hit rate 0.49% among 310,000; B-score at 10 µM;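 active = initial fluorescence not abnormally high and integrated response B-score, plate-corrected, over 3 SD above library mean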
Mot1-301 SUMO = yeast Mot1-301 growth rescue at high temperature, primary screen, SUMOylation pathway inhibitor project, S. cerevisiae, ATP luminescence, 38.5C. growth rescue, % at 18.8 µM. S. cerevisiae Mot1-301 growth rescue; percent above DMSO median, 100 means doubled. AID 2716, 2010. hit rate 1% among 320,000;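 active = every valid replicate shows activation above 250% relative to neutral control wells; inactive = the rest, any valid replicate at or below 250%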;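 note: OY570 slx delta 5 strain wells were the positive control but not used for scaling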
CHT inh conf = CHT inhibitors, confirmation, cell-based, membrane potential dye, duplicate | shares compounds with CHT inh | CHT-expressing cells, choline membrane potential dye; LV-to-AA substituted CHT, HEK293 cells | CHT activity remaining % of control (stronger effect = lower value), % at 10 µM | hit rate 70% among 2,400 | AID 493221, 2011;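 active = choline transporter activity left, mean of duplicates at 10 µM, below buffer-only control mean minus 3 SD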;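 note: depolarization triggered by choline at its EC90 following an EC20 pre-addition; 0% = hemicholinium-3 full block and 100% = buffer-only control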
HEK293 CHT ctr = membrane potential effects in parental HEK293, counter-screen for CHT inhibitor project, cell-based, membrane potential dye; shares compounds with CHT inh; choline response; active = decrease or increase beyond buffer ±3SD; membrane potential ratio readout (active if shifted either direction beyond buffer ±3SD; no single direction) at 10 µM; hit rate 4% among 2,400;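 note: parental cells lack the transporter so any hit is non-specific; ratio is peak minus trough fluorescence over baseline after EC90 choline challenge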
* hit, by the source's call; i = inactive; . = no result shown.

SMILES	MEKK2mut PB1 HTS	CHT inh	MEKK3 PB1 HTS	MEKK2wt PB1 HTS	CHT PAM	Mot1-301 SUMO	CHT inh conf	HEK293 CHT ctr
COc1cccc(NC(=O)c2cc3ccccc3o/c2=N\O)c1	4	-6.3*	103	104	i	-10	i	i
COc1ccc(-c2cc(-c3nnc(COC(=O)C4CC4)o3)c3ccccc3n2)cc1OC	1	i	113	96	i	.	.	.
O=C(COc1ccccc1Cl)Nc1ccc2oc(=O)ccc2c1	7	i	102	105	i	-8	.	.
CCOC(=O)N1CCN(C(=O)c2ccc3nc(N4CCC(C)CC4)sc3c2)CC1	1	-7.2*	102	105	i	2	69%*	i
CC1(C)CCN2CCC(C)(C)c3c(O)ccc1c32	1	i	95	95	i	40	.	.
c1ccc(CCN2CCN(c3ncnc4c3cnn4-c3ccccc3)CC2)cc1	2	-5.3*	102	108	i	-24	34%*	i
CCn1c(Cc2ccccc2)nnc1SCc1ccc([N+](=O)[O-])cc1	-3	i	98	99	i	.	.	.
O=C(O)CSCC(=O)Nc1ccccc1SCCS(=O)(=O)c1ccc(Cl)cc1	2	i	102	100	i	53	.	.
Cc1ccccc1OCC(=O)NCc1ccccc1	3	i	102	100	i	-2	.	.
C/C=C(\C)C(=O)OC1CC(C)(C)C[C@H]2C3=CC[C@@H]4[C@@]5(C)CCC(O[C@@H]6O[C@@H](C(=O)O)[C@@H](O)C(O[C@@H]7OC[C@H](O)[C@@H](O)[C@@H]7O[C@@H]7OC(CO)C(O)[C@@H](O)[C@@H]7O)C6O[C@@H]6OC(CO)C(O)C(O)C6O)[C@@](C)(CO)[C@@H]5CC[C@]4(C)[C@]3(C)CC(O)[C@@]12CO (some centres not stated)	.	.	.	.	.	9	.	.
C=CCOC(=O)c1c(C)nc2cc3c(cc2c1C)OCO3	4	i	118	109	i	7	.	.
Cc1ccc(C(=O)N/C(=C\c2cccs2)c2nc3ccccc3[nH]2)cc1	0	-5*	113	102	i	11	64%*	i
Cc1ccc(-c2csc3nc(SCC(=O)Nc4ccc(Cl)c(C(=O)O)c4)[nH]c(=O)c23)cc1	-1	-5.6*	101	102	i	3	67%*	i
COc1c(F)c(F)cc2c(=O)c(C(=O)O)cn(C3CC3)c12	3	i	104	102	i	40	.	.
Cc1cccn2c(CNCC3OCCc4ccccc43)c(C(=O)N3CCCCC3)nc12 (configuration not stated)	-1	-6.6*	94	96	i	-12	48%*	-13*
COc1ccc(NC(=O)c2cc(-c3ccccc3OC)on2)cc1	2	i	99	96	i	21	.	.
N#Cc1ccccc1OCC(=O)N1CCN(C(=O)c2ccco2)CC1	4	i	102	107	i	-8	.	.
O=C1CC(O)(C(F)(F)F)Oc2c1ccc1ccccc21 (configuration not stated)	8	-8.1*	108	106	i	-12	46%*	i
CCc1noc(C)c1C(=O)N1CCN(S(=O)(=O)c2ccc(Cl)s2)CC1	.	i	.	.	i	-17	.	.
COc1ccc(NC(=O)[C@H](C)NC(=O)C2CCN(S(=O)(=O)c3ccc(OC)cc3)CC2)cc1	-1	i	105	105	i	71	.	.
COc1cc(SC)ccc1C(=O)NC1CCCCC1	-3	-6.2*	89	90	i	5	i	i
CCn1c(SCC(=O)Nc2ccccc2C(=O)OC)nnc1-c1ccoc1C	6	-5.6*	107	102	i	2	i	i
O=CC1=C(c2ccccc2)Oc2ccccc2O1	8	i	110	107	i	-9	i	i
Cn1c(-c2ccc(F)cc2)cnc1NCc1ccccc1	-15	-5*	77	86	i	0	i	i
Cc1ccccc1Nc1nc(N)nc(COC(=O)C(NC(=O)c2ccco2)C(C)C)n1 (configuration not stated)	2	-6.2*	100	102	i	0	i	i
SMILES	MEKK2mut PB1 HTS	CHT inh	MEKK3 PB1 HTS	MEKK2wt PB1 HTS	CHT PAM	Mot1-301 SUMO	CHT inh conf	HEK293 CHT ctr
CC1=NN(c2cccc(Cl)c2)C(=O)C1	0	i	102	106	i	257	i	i
CN1CCN(c2ccc(S(=O)(=O)N3CCCCC3)cc2NC(=O)CSCc2ccccc2)CC1	11	-6.8*	106	125	i	-12	48%*	i
O=C(COC(=O)CCCSc1nc2ccccc2[nH]1)NC(=O)NC1CCCC1	6	-7.3*	103	100	i	-1	62%*	i
CCOc1ccccc1N1CCN(C(=O)C(F)(F)F)CC1	1	-6.2*	106	104	i	9	i	i
O=C(N/C(=C\c1ccc(Br)cc1)C(=O)N1CCCC1)c1ccccc1F	-4	i	99	98	i	-4	.	.
Cn1c(=S)c2[nH]c(SCCN3CCCC3)nc2n(C)c1=O	3	i	73	100	i	-3	.	.
CCC(C)NC(=O)c1ccccc1NC(=O)CN1C(=O)c2ccccc2S1(=O)=O (configuration not stated)	1	i	104	101	i	1	.	.
CCOC(=O)C1CCN(C(=O)COc2cc(C)c(Br)cc2C)CC1	2	-6.5*	102	104	i	-2	i	i
COc1ccc(NC(=O)C2CCCN2C(=O)NC2CCCCC2)c(OC)c1 (configuration not stated)	5	i	98	102	i	-1	.	.
CC(C)(C)c1ccc(C(=O)CC(Sc2ccc(Cl)cc2)C(=O)O)cc1 (configuration not stated)	-2	-8.4*	103	99	i	533*	6.4%*	i
O=C1CC(c2ccco2)CC(O)=C1C=Nc1ccccc1-c1ccccc1 (configuration not stated)	3	-5.6*	105	100	i	-17	i	i
COc1ccc(OCc2cccc(C(=O)Nn3cc([N+](=O)[O-])cn3)c2)cc1	3	-7.1*	107	101	i	5	69%*	i
Cc1ccc(NC(=O)CC(C)c2ccccc2)cc1S(=O)(=O)N1CCOCC1 (configuration not stated)	.	.	.	.	.	9	.	.
COc1ccc(CN2CCNC(=O)C2CC(=O)NC2CCCCCC2)cc1C (configuration not stated)	3	i	104	121	i	10	.	.
COc1cccc(N2CCN(C(=O)C3CCCN(c4ncnc5c4nc4n5CCCCC4)C3)CC2)c1 (configuration not stated)	-4	-5.7*	96	95	i	3	38%*	i
